Hits are enriched below; roughly 9.9% of the tested compounds scored in any of these assays.
Tau fibril ThT: qHTS for Inhibitors of Tau Fibril Formation, Thioflavin T Binding | recombinant tau K18 P301L, heparin-induced fibrillization, ThT fluorescence | actives 2.1% (n = 270,000) | Microtubule-associated protein tau (Homo sapiens), P10636 | Potency, µM (top dose mostly 57.4 µM), without a hit: top-dose activity, negative = inhibition, most hits filed as inhibitors; also: nearly all actives have a fitted effect of over 55% in size
Target sequence (P10636 561-689 P618L limits assumed): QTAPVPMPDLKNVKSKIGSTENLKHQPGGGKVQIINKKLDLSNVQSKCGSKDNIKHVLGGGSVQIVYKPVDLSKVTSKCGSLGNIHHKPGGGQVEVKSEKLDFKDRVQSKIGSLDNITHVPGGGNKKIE
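K18 P301L tau (15 uM + 0.24 uM Alexa 594-tagged), heparin 20 uM, NaOAc pH 7, 6 h 37 C; ThT 30 uM, 1 h RT, ex 450/em 510 nm.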
Tau FP inhib: qHTS for Inhibitors of Tau Fibril Formation, Fluorescence Polarization; Microtubule-associated protein tau (Homo sapiens), P10636; K18 P301L tau heparin fibrillization, Alexa594 FP, 6 h; Potency, µM (titrated, usually from 57.7 µM), for inactives: at the top dose activity, negative = inhibition, actives largely listed as inhibitors; actives 0.39% (n = 280,000); also: nearly all actives have a fitted effect of over 55% in size
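Read-out: fluorescence polarization of Alexa 594-labeled tau (0.24 uM), 555 nm excitation, 632 nm emission. Mixtures held 15 uM unlabeled K18 P301L, compound and 20 uM heparin, pH 7 acetate buffer, incubated 6 hr at 37 C.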
ALDH1A1 inh: qHTS Assay for Inhibitors of Aldehyde Dehydrogenase 1 (ALDH1A1); Purified ALDH1A1, NADH fluorescence, propionaldehyde substrate; Potency, µM (titrated, usually from 75.3 µM), for the others: top-dose activity, negative = inhibition, usual class: inhibitors; actives 7.3% (n = 220,000); AID 1030, 2008; active = well fitted inhibition curve with a large enough effect, not every such curve was filed as active; inconclusive = small, poorly fitted or top-dose-only effect, or another doubt; inactive = no such curve, though single readings can be large or run the other way;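 also: plate controls were no enzyme wells and a reference inhibitor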
Tau fluor counter: Counterscreen qHTS for Inhibitors of Tau Fibril Formation, Fluorescence Polarization | actives 0.93% (n = 280,000) | tau K18 P301L (four-repeat tau fragment) Alexa594 fluorescence, heparin fibrillization | Potency, µM (highest dose often 57.7 µM), inactives show top-dose activity change, negative = decrease; also: nearly all actives have a fitted effect of over 55% in size
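Human K18 P301L tau (15 uM unlabeled plus 0.24 uM Alexa 594-labeled, final) in 100 mM sodium acetate pH 7 was mixed with compound and 20 uM heparin and incubated 6 hr at 37 C.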
KDM4E inh: qHTS Assay for Inhibitors of Human Jumonji Domain Containing 2E (JMJD2E). Lysine-specific demethylase 4E (Homo sapiens), B2RXH2. JMJD2E catalytic domain, FDH-coupled NADH fluorescence (FDH is formaldehyde dehydrogenase). Potency, µM (doses to about 57.1 µM), without a hit: at the top dose activity change, negative = inhibition, usual class: inhibitors. actives 1.6% (n = 230,000); active = well fitted inhibition curve with a large enough effect, not every such curve was filed as active; inconclusive = small, poorly fitted or top-dose-only effect, or another doubt; inactive = no such curve, though single readings can be large or run the other way;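 also: 0% = wells with enzyme and -100% = buffer wells without enzyme; nearly all actives have a fitted effect of over 50% in size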
Target sequence (B2RXH2 1-337 limits assumed): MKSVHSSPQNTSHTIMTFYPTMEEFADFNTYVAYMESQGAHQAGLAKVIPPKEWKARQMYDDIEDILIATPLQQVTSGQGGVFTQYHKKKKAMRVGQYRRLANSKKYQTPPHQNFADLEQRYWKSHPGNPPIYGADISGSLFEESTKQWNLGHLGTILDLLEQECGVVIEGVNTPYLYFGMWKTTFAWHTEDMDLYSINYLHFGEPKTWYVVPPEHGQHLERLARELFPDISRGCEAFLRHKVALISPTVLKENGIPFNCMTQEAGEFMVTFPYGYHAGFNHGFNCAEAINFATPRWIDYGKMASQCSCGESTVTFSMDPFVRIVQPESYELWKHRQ
HPGD inh: qHTS Assay for Inhibitors of HPGD (15-Hydroxyprostaglandin Dehydrogenase) | actives 4.3% (n = 150,000) | purified HPGD, NADH fluorescence kinetic, PGE2 substrate | 15-hydroxyprostaglandin dehydrogenase [NAD(+)] (Homo sapiens), P15428 | Potency, µM, for the others: top-dose activity change, negative = inhibition, most hits filed as inhibitors; active = well fitted inhibition curve with a large enough effect, not every such curve was filed as active; inconclusive = small, poorly fitted or top-dose-only effect, or another doubt; inactive = no such curve, though single readings can be large or run the other way
Target sequence (P15428 whole entry, looked up): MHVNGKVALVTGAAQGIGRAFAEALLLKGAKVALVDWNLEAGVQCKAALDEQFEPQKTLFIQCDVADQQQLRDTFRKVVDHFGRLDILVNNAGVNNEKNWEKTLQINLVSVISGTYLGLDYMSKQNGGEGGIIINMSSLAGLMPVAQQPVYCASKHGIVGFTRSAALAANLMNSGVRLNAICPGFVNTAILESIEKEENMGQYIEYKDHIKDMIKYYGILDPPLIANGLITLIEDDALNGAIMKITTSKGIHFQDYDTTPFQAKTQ
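NADH formation kinetics: reaction with 30 uM PGE2 and 1 mM NAD+ (final), 20 nM enzyme, Tris-HCl pH 8 with Tween 20, after 15 min compound preincubation at room temperature. Fluorescence change, last versus first of five reads.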
* marks the source's active call; other numbers are inactive results; ? = inconclusive; nt = no result given; [ ] = another dose, or the depositor's remark. Unless noted, calls follow the shape of the dose curve; as a rule, active = well fitted curve in the direction sought with a large enough effect; inconclusive = small, poorly fitted or top-dose-only effect, or another doubt; inactive = no such curve, though single readings can be large; an effect the other way counts as inactive or inconclusive. Unless noted, % is scaled to controls: 0 for no effect and ±100 for the full control effect; potency is read from the fitted curve at half-maximal effect.

SMILES | Tau fibril ThT | Tau FP inhib | ALDH1A1 inh | Tau fluor counter | KDM4E inh | HPGD inh
C/C(=N\NC(=O)c1ccncc1)c1cc2ccccc2oc1=O | ? | 0.1% | 13.3% | -10.2% | 14.1µM* | ?
C[C@@]12CC[C@@H]3[C@H](CCC4=CC(=O)CC[C@]43C)[C@@H]1CC[C@@H]2C(=O)COS(=O)(=O)c1ccc(Br)cc1 | nt | nt | 3.55µM* | nt | nt | -13.7%
S=C(c1ccc(-c2cc(Cl)ccc2Cl)o1)N1CCOCC1 | ? | -1.3% | 22.4µM* | -24.4% | -2.4% | 28.2µM*
O=C1C2C(C(=O)N1/N=C/c1ccc([N+](=O)[O-])o1)C1C=CC2C12CC2 (stereo unspecified) | -7.2% | 2.6% | ? | 7.7% | -6.4% | -17.2%
N#Cc1c2n(c(=O)[nH]c1=O)CCCCC2 | -8.6% | -2.2% | 8.2% | 1.3% | 8.1% | -2.3%
CCN(Cc1ccccc1)C(=O)CCS(=O)(=O)c1cc2c(cc1Cl)NC(=O)CO2 | 4.1% | -20.1% | nt | -4.5% | nt | nt
Cn1cnnc1SC1CCCCC1NS(=O)(=O)c1ccc(Cl)cc1 (stereo unspecified) | -3.1% | 1.5% | 12.6µM* | -8.0% | -5.7% | -3.3%
COC(=O)C(CCSC)NC(=O)c1cc2c(n(-c3ccccc3)c1=O)CC(C)(C)CC2=O (stereo unspecified) | -7.7% | 3.4% | 28.2µM* | -14.1% | ? | -7.5%
Cc1ccc(OCC(=O)N2CCN(S(=O)(=O)c3ccc(Cl)cc3)CC2)c([N+](=O)[O-])n1 | -3.3% | 5.0% | ? | -5.5% | -3.1% | nt
N#CC1=C(N)OC(c2ccccc2)=C(C#N)C1c1ccc2c(c1)OCO2 (stereo unspecified) | ? | -13.3% | 1µM* | -26.8% | -14.9% | 14.1µM*
CCn1c(O)c(N=NC(=S)NCC2CCCO2)c2ccccc21 (stereo unspecified) | ? | -1.2% | 0.501µM* | -21.7% | 12.4% | nt
CC(C)C(=O)NC(c1ccc([N+](=O)[O-])cc1)c1c(O)ccc2ccccc12 (stereo unspecified) | 20µM* | ? | -12.6% | ? | -27.8% | -13.3%
CCOC(=O)c1c(NC(=O)COC(=O)Cn2c(C)nc3ccccc32)sc2c1CCCC2 | ? | 2.5% | ? | -6.8% | -9.5% | -19.7%
Nc1c(C(=O)NCCC2=CCCCC2)sc2ccc(S(=O)(=O)N3CCCCC3)cc12 | ? | 14.4% | ? | ? | ? | ?
COc1ccc(-c2cn[nH]c2C)cc1OC | -5.3% | 6.0% | 2.3% | 7.9% | -1.3% | nt
COc1ccc(N2CS(=O)CC2=O)cc1 (stereo unspecified) | 8.0% | 4.8% | -1.8% | 7.2% | -3.6% | nt
Clc1ccc(/C=C\c2nc(Cl)c(-c3ccc(Cl)cc3)c(Cl)n2)cc1 | nt | nt | ? | nt | nt | -9.4%
Fc1ccccc1-n1[nH]nnc1=S | -4.9% | 5.3% | 2.24µM* | 1.4% | -2.5% | 25.1µM*
COc1ccc(-c2nnc3c4ccccc4c(-c4ccccc4)nn23)cc1 | -3.4% | -1.7% | nt | -10.8% | nt | nt
Cc1c(C(=O)N(C)Cc2ccccc2)oc2ccc(S(=O)(=O)N3CCCC3)cc12 | ? | 2.9% | 22.4µM* | -5.5% | -5.5% | -3.0%
O=C(CC(Nc1ccc(F)cc1)C(=O)O)c1ccccc1 (stereo unspecified) | ? | -1.0% | ? | 3.5% | -2.4% | -6.2%
Cc1ccc(NC(=O)COc2ccccc2C=O)cc1Cl | -10.9% | 1.3% | -4.4% | -0.6% | 2.7% | nt
O=C(Nc1ccccc1)Nc1ccc(C(=O)N2CCCC2)cc1 | -8.7% | -4.8% | 7.0% | -13.7% | -3.0% | nt
S=C1NCCc2ccccc2C1c1ccccc1Cl (stereo unspecified) | -3.6% | 1.0% | 6.1% | -13.4% | 5.6% | -6.9%
COc1ccc(/C=C/C(=O)NC(CCSC)C(=O)O)cc1 (stereo unspecified) | -7.6% | 6.5% | 5.7% | -8.4% | -5.6% | nt
SMILES | Tau fibril ThT | Tau FP inhib | ALDH1A1 inh | Tau fluor counter | KDM4E inh | HPGD inh
COc1ccc2oc(=O)c(-c3csc(Nc4cccc(O)c4)n3)cc2c1 | 12.6µM* | -3.9% | -9.6% | 6.31µM*[quencher] | ? | -17.9%
Cc1ccc(NC(=S)NNC(=O)c2nn(C)c(C)c2Cl)cc1 | -21.8% | 1.8% | ? | -8.5% | 12.6µM* | -17.1%
CCOC(=O)Cn1c(=O)oc2cc(S(=O)(=O)N3CCN(c4ccccc4OC)CC3)ccc21 | 6.8% | 13.9% | nt | -9.6% | nt | nt
N#Cc1c(-c2ccc(F)cc2)ccnc1N1CCOCC1 | -5.3% | -0.6% | ? | -8.5% | ? | nt
CC1=CC(C)(C)NC(=S)N1c1ccccc1C | -6.3% | -3.5% | -6.5% | -7.3% | -11.4% | nt
CC(=O)Nc1ccc(NC2=C/C(=N/S(=O)(=O)c3cccs3)c3ccccc3C2=O)cc1 | ? | ? | 7.8% | 5.01µM*[quencher] | 43.3% | nt
O=C(NC(=S)Nc1ccc(S(=O)(=O)N2CCCCC2)cc1)c1ccc(Cl)cc1 | -3.8% | 0.1% | 0.501µM* | 0.2% | -4.6% | ?
Cc1ccc(S(=O)(=O)Nc2ccc3c(c2)OCCO3)cc1 | -5.2% | -4.3% | 3.8% | -12.9% | 3.9% | nt
Cc1cc(C)cc(OCC(=O)Nc2ccc(S(=O)(=O)Nc3onc(C)c3C)cc2)c1 | -6.4% | 14.4% | nt | 2.3% | nt | nt
CC(Sc1ccccn1)C(=O)Nc1ccccc1 (stereo unspecified) | -5.0% | -0.4% | -2.2% | 2.5% | 8.5% | 28.2µM*
O=c1c(O)cccc2cc(O)c(O)c(O)c12 | 3.16µM* | 11.2µM* | 8.91µM* | 2.51µM*[quencher] | 3.98µM* | 5.01µM*
Cn1c(-c2c(N)n(CCc3ccccc3)c3nc4ccccc4nc23)nc2ccccc21 | ? | 8.9% | -10.9% | 12.6µM*[quencher] | -16.6% | -17.8%
Cc1ccc(Cl)cc1Nc1nn2c(=O)c3ccc(C(=O)NCc4ccc(F)cc4)cc3nc2s1 | 1.0% | -11.5% | nt | -1.1% | nt | nt
CCN(CC)S(=O)(=O)c1ccc(C(=O)NCCSc2c(-c3ccc(C)cc3)[nH]c3ccccc23)cc1 | -3.9% | -0.9% | nt | 3.16µM*[quencher] | nt | nt
COc1cccc(-n2nnc3c(=O)n(Cc4ccc(C)cc4)cnc32)c1 | 0.3% | -5.1% | 0.9% | -15.6% | -7.2% | ?
Cc1cccc(OCCSc2nc3ccccc3n2CC(=O)N2CCOCC2)c1 | -7.5% | -8.9% | nt | -7.0% | nt | nt
Cc1ccc(NC(=S)NNC(=O)Nc2ccccc2)cc1 | ? | 5.5% | 2.24µM* | -17.2% | -1.7% | nt

Screens: PubChem, National Center for Advancing Translational Sciences (NCATS)
